Source: PubChem BioAssay AID2107 (National Center for Advancing Translational Sciences (NCATS), 2009)
Among all 240,000 compounds or so, about 20 (0.008%) were called active. Inconclusive results (about 1%) are left out. These entries were drawn from the full list. A number with no mark means an inactive call. Calls follow the shape of the dose curve; as a rule, active = well fitted inhibition curve with a large enough effect; inconclusive = small, poorly fitted or top-dose-only effect, or effect the other way; inactive = flat fitted curve, though single readings scatter. Peptide text beside a SMILES is read from it.

What follows are compounds tested against Alpha-galactosidase A (Homo sapiens) (UniProt P06280) (assay: qHTS Assay for Inhibitors and Activators of Human alpha-Galactosidase From Spleen Homogenate). Conditions: 4MU-alpha-Gal fluorescence, 40 min; series mostly up to 80 µM.
Source text: NIH Chemical Genomics Center [NCGC] NIH Molecular Libraries Probe Production Centers Network [MLPCN] MLPCN Grant: R03 MH084842-01 Assay Submitter (PI): Wei Zheng NCGC Assay Overview: Alpha-galactosidase is a homodimeric glycoprotein that hydrolyzes the terminal alpha-galactosyl moieties from glycolipids and glycoproteins. Deficiency of this enzyme results in Fabry Disease with progressive accumulation of globotriaosylceramide and other glycosphingolipids in vascular endothelial cells that causes renal failure, myocardial infarction and stroke, and premature death in patients. It has been reported that the improper folding and trafficking of alpha-galactosidase resulting from genetic mutations may account for a significant number of Fabry patients. […] We optimized this alpha-galactosidase assay in 1536-well plate format for identification of novel small molecule inhibitors or activators with structures other than the sugar analogs in order to develop new pharmacological chaperones. In particular, this assay is directed towards discovering compounds active in more natural setting, tissue homogenate, that may have been missed by screens of the purified enzyme under more stringent conditions.
NCGC Assay Protocol Summary: This is a fluorogenic enzyme assay with 4-methylumbelliferyl-alpha-D-galactopyranoside as the substrate and human spleen homogenate containing alpha-galactosidase as the enzyme preparation. Upon hydrolysis of this fluorogenic substrate, the resulting product, 4-methylumbelliferone (which excites at 365 nm and emits at 440 nm) can be detected by a fluorescence plate reader. Data were normalized to the controls for basal activity (without enzyme) and 100% activity (with enzyme). The AC50 values were determined from concentration-response data modeled with the standard Hill equation. Assay buffer: 50 mM citric acid (titrated with potassium phosphate to pH 5.0), 0.01% Tween-20 (pH 5.0 is an optimal condition for this enzyme assay) 1536-well assay protocol for the alpha-galactosidase from human spleen homogenate: (1) Add 2 ul/well spleen homogenate (1 ug) (2) Add 23 nL compounds in DMSO solution. The final titration was 0.5 nM to 58 uM. (3) Add 2 ul of substrate (1 mM final) (4) Incubate at 37C for 40 min (5) Add 2 ul stop solution (1M NaOH and 1M Glycine mixture, pH 10) (6) Detect the assay plate in a ViewLux plate reader (PerkinElmer) with Ex=365 nm and Em=440nm. Keywords: Alpha-galactosidase, Fabry Disease, pharmacological chaperone, chaperone therapy, high throughput screening, alpha- galactosidase inhibitor, MLSMR, MLSCN, NIH Roadmap, qHTS and NCGC
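Also: 0% = enzyme with vehicle and -100% = no enzyme basal signal.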

Chain of Alpha-galactosidase A (Homo sapiens) (P06280 32-429 limits assumed): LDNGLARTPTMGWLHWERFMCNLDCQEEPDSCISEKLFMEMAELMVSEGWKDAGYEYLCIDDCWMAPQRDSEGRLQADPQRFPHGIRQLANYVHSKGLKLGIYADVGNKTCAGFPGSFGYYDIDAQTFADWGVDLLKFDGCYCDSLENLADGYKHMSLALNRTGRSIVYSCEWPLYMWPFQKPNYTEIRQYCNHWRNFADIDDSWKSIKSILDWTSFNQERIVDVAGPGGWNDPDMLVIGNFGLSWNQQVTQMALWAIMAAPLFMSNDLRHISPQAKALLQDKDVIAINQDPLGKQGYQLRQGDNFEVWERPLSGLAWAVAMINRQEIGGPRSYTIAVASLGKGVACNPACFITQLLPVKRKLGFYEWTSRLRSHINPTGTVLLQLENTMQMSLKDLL

Compound	activity change, negative = inhibition
O=[N+]([O-])c1ccccc1S(=O)(=O)Nc1cccc2cccnc12	inactive
C=C1CCN(Cc2ccc(OC)cc2)S(=O)(=O)c2ccccc21	inactive
COc1cc(OC)c2c(c1C(CCN1CCCCC1)c1ccc(N(C)C)cc1)OC(=O)CC2c1ccc(N(C)C)cc1 (configuration not stated)	inactive
CCN(CC)S(=O)(=O)c1ccc(N(C)Cc2ccc(C(F)(F)F)cc2)nc1	inactive
CCOc1ccc(NC(=O)CN(C)CC(=O)Nc2cccc(Cl)c2C)cc1OCC	inactive
Cc1cccc(NC(=S)Nc2ccc3cn[nH]c3c2)c1	inactive
O=C(CCl)N(Cc1cccc([N+](=O)[O-])c1)c1cccc(Cl)c1	inactive
CCCCc1nn(-c2ccccc2C(F)(F)F)c(=O)n1Cc1ccc(-c2ccccc2S(=O)(=O)NC(=O)c2sccc2C)cc1	inactive
CCCCC/C=C/C=C/C=O	inactive
CC(Sc1nnc2c(n1)C1CCC2(C)C1(C)C)C(=O)Nc1ccccc1 (configuration not stated)	inactive
CO[C@@]12[C@@H](COC(N)=O)C3=C(C(=O)C(C)=C(N)C3=O)N1C[C@@H]1N[C@@H]12	inactive
O=C1CN(Cc2ccccc2)S(=O)(=O)c2ccccc21	inactive
CCOC(=O)Cn1c(=O)sc2cccc(Cl)c21	inactive
Cc1nc2c(C(=O)NCc3cccs3)cnn2c(C)c1Cc1ccc(F)cc1	inactive
Cc1ccc(OCC(=O)Nc2ccccc2Sc2ccc(Cl)cc2)c([N+](=O)[O-])n1	inactive
Cc1cc2oc(=O)cc(-c3ccccc3)c2c(C)c1-c1ccc(OC(F)(F)F)cc1	inactive
H-EHIPA-OH	inactive
O=C(NC1CCN(Cc2ccccc2)CC1)c1ccc(Oc2cc(Cl)cc(Cl)c2)o1	inactive
Cc1ccc(CNC(=O)C2(C(F)(F)F)C/C(=C\Cc3ccccc3)CCCO2)o1 (configuration not stated)	inactive
CCCC[C@@H]1C[C@H]1C(NC(=O)c1ccco1)c1ccc(C(=O)OC)cc1 (some centres not stated)	inactive
CCCN1CCC(=O)N(C(CSc2ccc(OC)cc2)Cc2ccccc2)CC1 (configuration not stated)	inactive

Compound	activity change, negative = inhibition
COc1ccc(C2/C=C\CN(C(=O)c3ccc(C)cc3)C(Cc3ccccc3)C(=O)N2Cc2ccc(F)cc2)cc1 (configuration not stated)	inactive
c1ccc2c(Nc3ccncc3)nc(-c3ccc4c(c3)OCO4)nc2c1	inactive
COc1ccc(-c2ccc(OC)c(C3C4C=CCC(C)C4C(=O)N3Cc3ccccc3)c2)cc1C (configuration not stated)	inactive
S=C(NCCc1ccccc1)NCc1ccccc1Cl	inactive
C=CCN(C(=O)c1cc(C)cc(C)c1)C1(C(=O)Nc2ccccc2)CCN(C(C)C)CC1	inactive
CCCCCOc1ccc(/C=C/C(=O)NCCc2nc3ccccc3[nH]2)cc1OC	inactive
O=C(O)C1CC=CC2CCN(C3CCCCC3)C(=O)C21 (configuration not stated)	inactive
CCOc1cc(-c2conc2N)cc(OCC)c1OCC	inactive
CC1(OC(=O)c2ccc(Cl)nc2)C(=O)Cc2cc(-c3ccsc3)ncc2C1=O (configuration not stated)	4.14% [at 17.5 µM]
O=C(O)CCc1nc2cc(Cl)ccc2n(Cc2ccccc2)c1=O	inactive
Cc1ccc(S(=O)(=O)c2nc(NCCCn3ccnc3)sc2Cl)cc1	inactive
COc1cccc2sc(N(CCCN(C)C)C(=O)C(c3ccccc3)c3ccccc3)nc12	inactive
CC(=O)OCCC(C)C	inactive
CN(C)CCOCCOc1ccc(Cl)c2ccccc12	inactive
COC(=O)CCc1ccccc1S(=O)(=O)N(CCC(=O)OC)Cc1ccccc1	inactive
CC(C)C(NS(=O)(=O)c1ccc(-c2ccc(Br)cc2)cc1)C(=O)O (configuration not stated)	inactive
CCn1c2ccccc2c2cc(NC(=O)Nc3ccc([N+](=O)[O-])cc3C)ccc21	inactive
COc1ccc(NC(=O)CSc2nnc(-c3ccccc3F)n2C2CC2)cc1S(N)(=O)=O	inactive
Cc1cc(C(=O)COc2ccccc2[N+](=O)[O-])c(C)n1-c1cccc(S(=O)(=O)N2CCOCC2)c1	inactive
Oc1ccc(-c2c(-c3ccccc3)nn3c(C(F)(F)F)cc(C(F)(F)F)nc23)cc1	inactive
CCCn1c(C)nc2c(NCCCCN(CC)CC)nc(C)nc21	inactive

Compound	activity change, negative = inhibition
COc1ccc(C2=Nn3c(nnc3-c3ccccc3O)SC2)cc1	inactive
O=C(Cc1coc2ccc3ccccc3c12)NCc1cccs1	inactive
O=C(CSC(=S)N1CCCCC1)c1c(F)cccc1F	inactive
O=c1c([N+](=O)[O-])cccn1Cc1ccc(F)cc1Cl	inactive
CCc1nnc(NC(=O)C2CC(=O)N(c3ccc4c(c3)OCCO4)C2)s1 (configuration not stated)	inactive
CCOC(=O)N1CCN(C(=O)c2ccccc2N(Cc2ccccc2)S(=O)(=O)c2ccc(OC)cc2)CC1	inactive
O=S(O)S(=O)(=O)O	inactive
COc1c(O)c2c(=O)cc(OC)c3c4c(OC)cc(=O)c5c(O)c(OC)c6c(c(c1C[C@@](C)(O)[C@H]6C(C)=O)c23)c54	inactive
NC(=O)C1(C(N)=O)OC1c1ccc(Cl)cc1Cl (configuration not stated)	inactive
C/C(=N/N1CCN(Cc2cccc3ccccc23)CC1)c1cccnc1	inactive
COc1ccc(N(C(=O)c2ccc(C)cc2)S(=O)(=O)c2cccs2)cc1	inactive
C[C@H]1CC[C@H](C(=O)O)N[C@@H]1c1ccc(C#Cc2ccccc2)cc1	7.47% [at 17.5 µM]
COc1ccc(-c2cn3ccc(C)cc3n2)cc1	inactive
CCN(CC)CCOCCOc1ccc(Cl)c2ccccc12	inactive
Cc1noc(C)c1-c1ccc2ncnc(NC(C)c3ccco3)c2c1 (configuration not stated)	inactive
Nc1ncnc2c1ncn2C1CC(O)C(CO)O1 (configuration not stated)	inactive
O=C(Nc1ccc2c(c1)OCO2)c1sc2cc(Cl)ccc2c1Cl	inactive
C/C(=N\NC(=O)c1ccc(C)cc1)C1C(=O)c2ccccc2C1=O	inactive
COc1ccccc1N1CCN(C(=O)c2ccc(Cl)c(S(=O)(=O)N3CCCC3)c2)CC1	inactive
CCOC(OCC)OCC	inactive
Cc1ccc(C)c2[nH]c(=O)c(CN(Cc3cccnc3)C(=S)NCc3ccco3)cc12	inactive

Compound	activity change, negative = inhibition
Cc1ccc(CNC(=O)C2(C(F)(F)F)C/C(=C\CCO)CCCO2)o1 (configuration not stated)	inactive
COc1cccc(NC(=O)CC2C(=O)NCCN2C(=S)Nc2ccc(F)cc2)c1 (configuration not stated)	inactive
Cc1ccc(SCC(CC(C)C)N2CCN(CCc3ccccc3)CCC2=O)cc1 (configuration not stated)	inactive
COC(=O)c1sc(=S)n(-c2ccc(Cl)cc2)c1C	inactive
COC(=O)c1ccc([C@@H](O)[C@H](C)C(=O)CC(=O)OC(C)(C)C)cc1	inactive
C[C@@H](O)[C@@H]1NC(=O)[C@H](CCCCN)NC(=O)[C@H](Cc2c[nH]c3ccccc23)NC(=O)[C@H](Cc2ccccc2)NC(=O)[C@H](Cc2ccccc2)NC(=O)[C@H](CC(N)=O)NC(=O)[C@H](CCCCN)NC(=O)[C@@H](NC(=O)[C@@H]2CCCN2)CSSC[C@@H](C(=O)N[C@@H](CCCCN)C(=O)O)NC(=O)[C@H](CO)NC(=O)[C@H](CO)NC(=O)[C@H](Cc2ccccc2)NC1=O (HELM PEPTIDE1{P.C.K.N.F.F.W.K.T.F.S.S.C.K}$PEPTIDE1,PEPTIDE1,2:R3-13:R3$$$V2.0)	inactive
Cc1ccccc1N1CCN(Cc2nc(Cc3ccccc3F)no2)CC1	inactive
O=c1cc(-c2ccc(O)cc2)oc2c(-c3cc(-c4cc(=O)c5c(O)cc(O)cc5o4)ccc3O)c(O)ccc12	inactive
O=C(CSc1nc(O)c(Cc2ccccc2)c(=O)[nH]1)Nc1nc2c(s1)CCCC2	inactive
CCOC(=O)C1=C(CN2CCc3ccccc32)NC(=O)NC1c1ccc(Cl)cc1 (configuration not stated)	inactive
C=CCOC(=O)C(=C)C	inactive
COc1ccc(-c2ccc(C3C4C=CCCC4(C)C(=O)N3Cc3ccccc3)c(F)c2)cc1OC (configuration not stated)	inactive
Cc1cccc(CNc2ccnc(-c3cccnc3)n2)c1	inactive
OCCC(O)CO (configuration not stated)	inactive
C/C=C/c1ccc(OCC(O)CN2CCCCCCC2)c(OC)c1 (configuration not stated)	inactive
Cc1ccc(N(C(=O)c2ccc(S(=O)(=O)N(C)C)cc2)C2C=CS(=O)(=O)C2)cc1 (configuration not stated)	inactive
CC[C@H](C)[C@H](NC(=O)[C@H](CCCNC(=N)N)NC(=O)[C@H](CCCNC(=N)N)NC(=O)[C@H](CC(C)C)NC(=O)[C@H](Cc1ccccc1)NC(=O)CNC(=O)CNC(=O)[C@@H](N)Cc1ccc(O)cc1)C(=O)N[C@@H](CCCNC(=N)N)C(=O)N1CCC[C@H]1C(=O)N[C@@H](CCCCN)C(=O)N[C@@H](CC(C)C)C(=O)N[C@@H](CCCCN)C(=O)N[C@@H](Cc1c[nH]c2ccccc12)C(=O)N[C@@H](CC(=O)O)C(=O)N[C@@H](CC(N)=O)C(=O)N[C@@H](CCC(N)=O)C(=O)O	inactive
CC(C)=CCC[C@]1(C)[C@@H](CC=C(C)C)C[C@@]2(CC=C(C)C)C(=O)[C@]1(C(=O)C(C)C)C(=O)C(CC=C(C)C)=C2O	inactive
COC(=O)C(CC(C)C)NS(=O)(=O)c1cc(Br)ccc1Br (configuration not stated)	inactive
